The campaign covered roughly 340,000 compounds. About 12,000 (3.5%) were called active. A call without a number means that no potency is given here. Inconclusive results (about 18%) are left out. This is one part of a sample in which actives are shown more often than they occur. The call rests on the fitted dose curve; in most records, active means well fitted inhibition curve with a large enough effect; inconclusive means small, poorly fitted or top-dose-only effect, or another doubt; inactive means no such curve, though single readings can be large or run the other way.
test: qHTS Assay for Inhibitors of Hepatitis C Virus (HCV); details: Huh7.5.1 HCVcc-Cre infection, luciferase reporter, 44 h; series mostly up to 41.8 µM
How it was run: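 1,000 cells/well; 4 h culture; + compound; + HCVcc-Cre (~0.5 moi); 44 h; luciferase substrate, RT 15 min; read 15 sec.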
Potency means the concentration at half of the fitted maximal effect.

Row | SMILES | Potency | activity change, negative = inhibition
1 | O=C(CC1SCCNC1=O)Nc1ccc(Cl)c(Cl)c1 (stereo unspecified) | inactive | 
2 | CC(Sc1nncn1C)C(=O)NCCC1=CCCCC1 (stereo unspecified) | inactive | 
3 | COc1cc(F)c(C2=CC(=O)CC(C)(C)C2)cc1F | inactive | 
4 | COc1cc(Nc2nc3ccc(Cl)cc3n3cnnc23)cc(OC)c1OC | inactive | 
5 | CC(C)(C)OC(=O)C[C@@H]1C/C=C\C[C@@H](CC(=O)N[C@H](CO)Cc2ccccc2)C(=O)NC[C@@H](c2ccccc2)OC1=O | inactive | 
6 | COc1ccc(NC(=O)CCNC(=O)Cn2cnc3sc4c(c3c2=O)CCCC4)cc1OC | inactive | 
7 | Oc1c(C=Nc2cccc3nsnc23)ccc2ccccc12 | inactive | 
8 | O=C(NCC1CCCCC1)c1cc(S(=O)(=O)N2CCCCC2)ccc1N1CCOCC1 | inactive | 
9 | CC(C)(C)c1ccc(S(=O)(=O)N2CCN(C(=O)c3ccc4c(c3)C(=O)N(Cc3ccncc3)C4=O)CC2)cc1 | inactive | 
10 | O=C(c1cnccn1)N1CCN(S(=O)(=O)c2cccc(Cl)c2)CC1 | inactive | 
11 | CCCC(=O)NC(C)C(c1cccs1)N1CCN(c2ccccc2)CC1 (stereo unspecified) | inactive | 
12 | COc1ccc2[nH]c(=S)cc(C)c2c1 | inactive | 
13 | CC(OC(=O)CNC(=O)c1cccc(F)c1)C(=O)NC1CCCCC1C (stereo unspecified) | inactive | 
14 | CC(=O)c1c(C)[nH]c(C(=O)COC(=O)CCOc2ccc(C)cc2)c1C | inactive | 
15 | COc1cc2c(cc1OC)C(c1ccc(C)o1)CC(=O)N2 (stereo unspecified) | inactive | 
16 | COC(=O)C(C)Sc1nc2c(c(=O)n(C)c(=O)n2C)n1Cc1cccc(C)c1 (stereo unspecified) | inactive | 
17 | CN1CCN(c2nc(Nc3ccc(O)cc3)nc3ccccc23)CC1 | inactive | 
18 | CC1=C(C(N)=O)C(c2ccc(Br)cc2)n2ncnc2N1 (stereo unspecified) | inactive | 
19 | CCOC(=O)CC1(NC(=O)c2cc(COc3cncc(Cl)c3)on2)CCCCC1 | 10 µM (active) | 
20 | Cc1nc(N)nc(Cl)c1CCC1OCCO1 | inactive | 
21 | S=c1[nH]nc(NCCc2ccccc2)s1 | inactive | 
22 | CC(=O)Oc1ccc(C(=O)Nc2nccs2)cc1 | inactive | 
23 | O=[N+]([O-])c1ccc(NS(=O)(=O)c2ccccc2)c(Cl)c1 | inactive | 
24 | COc1ccc(-c2nc3c(s2)CCc2onc(-c4ccc(Br)cc4)c2-3)cc1 | inactive | 
25 | Cc1ccc(NC(=O)c2cccc(S(=O)(=O)N3CCCc4ccccc43)c2)nc1 | 10 µM (active) | 
26 | c1csc(-c2cn3c(n2)SCC3)c1 | inactive | 

Row | SMILES | Potency | activity change, negative = inhibition
27 | COc1ccc(-n2nc(C(=O)NCC(=O)N3CCN(c4ccccc4OC)CC3)c3ccccc3c2=O)c(OC)c1 | inactive | 
28 | O=C(CSc1nnc(COc2ccc(Cl)cc2)n1Cc1ccco1)N1CCNC1=O | inactive | 
29 | Cn1c(Nc2cccc(Cl)c2)nc2ccccc21 | inactive | 
30 | CNc1nc(Nc2ccc(C)c(Cl)c2)nc(N)c1[N+](=O)[O-] | 11.2 µM (active) | 
31 | COc1ccccc1Cn1c(=S)[nH]c2cc(C(=O)N3CCN(C)CC3)ccc2c1=O | inactive | 
32 | Cc1ccc(C2(C)NC(=O)N(CC(=O)N3CC(=O)Nc4ccccc43)C2=O)cc1 (stereo unspecified) | inactive | 
33 | CN(C)/N=C/c1cn(-c2ccccc2)nc1-c1cccnc1 | inactive | 
34 | O=C1/C(=C\c2cccnc2)CN(Cc2ccccc2)C/C1=C\c1cccnc1 | 6.31 µM (active) | 
35 | COc1ccc(-c2nc3cc([N+](=O)[O-])ccc3o2)cc1OC | inactive | 
36 | Cc1ccc(S(=O)(=O)N2CCCCC2)cc1NC(=O)[C@@H]1CCCN1C(=O)c1cccs1 | inactive | 
37 | Cc1ccc(Nc2nc(N3CCOCC3)nc(N3CCOCC3)n2)cc1Cl | inactive | 
38 | CCC1(C)COC(c2ccc(OC)c(OC)c2)OC1 (stereo unspecified) | inactive | 
39 | Cc1cc(C)c(S(=O)(=O)n2cc(C(C)C(N)C(=O)O)c3ccccc32)c(C)c1 (stereo unspecified) | inactive | 
40 | COc1ccc(CNC(=O)COC(=O)c2ccc(C)c(S(=O)(=O)N3CCOCC3)c2)cc1OC | inactive | 
41 | Cc1ccc(OCC(=O)Nc2ccccc2C(=O)NC2CC2)cc1 | inactive | 
42 | COc1ccc(S(=O)(=O)N2CCc3ccccc32)cc1C(=O)Nc1cc(S(C)(=O)=O)ccc1Cl | inactive | 
43 | O=C(c1ccc(N2CCOCC2)c([N+](=O)[O-])c1)N1CCN(c2ccccc2F)CC1 | inactive | 
44 | Cc1ccc(NC(=O)c2csc3c2CCCC3)cc1 | inactive | 
45 | Cc1ccc(S(=O)(=O)N(C)C)cc1NC(=O)C1Cc2ccccc2CN1C(=O)c1ccco1 (stereo unspecified) | inactive | 
46 | Cc1noc(C)c1COc1ccc(C(=O)NCCOc2ccccc2)cc1 | inactive | 
47 | Cc1cc(NC(=O)CSc2nnc(-c3ccco3)n2N)no1 | inactive | 
48 | O=C(c1cc(-c2ccc(F)cc2)on1)N1CCN(c2ccc(F)cc2)CC1 | inactive | 
49 | COc1ccc(-c2nn(-c3ccccc3)cc2C(=O)Nc2nccs2)cc1OC | 2.51 µM (active) | 
50 | COc1ccc(C(=O)OCc2cc(=O)n3ccsc3n2)cc1F | inactive | 
51 | O=C(COC(=O)c1cc(S(=O)(=O)N2CCOCC2)ccc1F)NC1CC1 | inactive | 
52 | COc1ccc2c(C)cc3nnnn3c2c1 | inactive | 

Row | SMILES | Potency | activity change, negative = inhibition
53 | CC1=NNC(=O)C1Cc1c(Cl)cccc1Cl (stereo unspecified) | inactive | 
54 | COc1ccccc1CNS(=O)(=O)c1cc2c3c(c1)CCC(=O)N3CCC2 | inactive | 
55 | Cc1ccc(-n2c(SCC(=O)N3c4ccccc4Sc4ccccc43)nnc2-c2ccncc2)cc1 | inactive | 
56 | COc1ccc(-n2nc(C(=O)NCC(=O)N3CCC(C(N)=O)CC3)c3ccccc3c2=O)cc1OC | inactive | 
57 | O=C(c1ccccc1)c1ccc(C(=O)N2CCN(c3ccccc3)CC2)cc1 | inactive | 
58 | Clc1ccc2c(c1)C1=C(C(c3ccncc3)O2)C(c2ccc(Br)cc2)n2ncnc2N1 (stereo unspecified) | 12.6 µM (active) | 
59 | O=C(CC(O)(C(F)(F)F)C(F)(F)F)Nc1ccc(Cl)c(Cl)c1 | 5.01 µM (active) | 
60 | Cc1ccc2nc(-c3ccncc3)cc(C(=O)Nc3ccc(OC(F)F)cc3)c2c1 | 8.91 µM (active) | 
61 | O=C(Nc1ccccc1)Nc1nc2ccccc2s1 | inactive | 
62 | CCCn1c2ccccc2c2cnn(CC(=O)NCCCN3CCCCC3CC)c(=O)c21 (stereo unspecified) | 11.2 µM (active) | 
63 | CCOC(=O)CSc1nc2c(c(=O)n(C)c(=O)n2C)n1Cc1ccccc1F | inactive | 
64 | Cc1cc(C(=O)OCC(=O)Nc2c(F)cccc2F)c(C)n1C1CC1 | inactive | 
65 | CCCCC(C(=O)OCC(=O)c1ccc(OC)cc1)N1C(=O)c2ccccc2C1=O (stereo unspecified) | inactive | 
66 | Cn1c(-c2ccc(F)cc2)cnc1SCC(=O)NCc1ccco1 | inactive | 
67 | Oc1c(C(c2ccccn2)N2CCOCC2)ccc2cccnc12 (stereo unspecified) | 3.55 µM (active) | 
68 | O=c1oc2ccccc2cc1-c1csc(Nc2ccc(O)cc2)n1 | 31.6 µM (active) | 
69 | COc1cc(OC)cc(C(=O)NCC(=O)OCc2csc(-c3ccccc3)n2)c1 | inactive | 
70 | O=C(COC(=O)/C=C/c1cccc(Cl)c1)NCc1cccs1 | inactive | 
71 | CC1=CC(=Cc2sc3ccccc3[n+]2C)C=C(C)O1 | 5.01 µM (active) | 
72 | Cc1ccc(-c2csc(NC(=O)C3=COCCO3)n2)cc1C | 7.94 µM (active) | 
73 | C/C(CC(=O)Nc1ccc(N(C)C)cc1)=N\NC(=O)c1ccccc1F | inactive | 
74 | CC[C@@H]1Cc2cc(O)ccc2C2=C1c1ccc(O)cc1C[C@H]2CC | 3.16 µM (active) | 
75 | CC(=O)NCCC(=O)Nc1nc(-c2ccc3c(c2)OCCO3)cs1 | inactive | 
76 | O=C(Nc1ccc(Cl)cn1)c1cnn2cccnc12 | inactive | 
77 | Oc1ccc(/C=N/Nc2ccc(C(F)(F)F)cn2)cc1O | 3.55 µM (active) | 
78 | NC(N)=Nc1nc(-c2ccccc2)c2cc(Cl)ccc2n1 | 11.2 µM (active) | 

Row | SMILES | Potency | activity change, negative = inhibition
79 | CC1(C)CC(=O)C=C(c2ccc(Cl)c(C(F)(F)F)c2)C1 | inactive | 
80 | O=C1c2ccccc2C(=O)N1CCC#Cc1ccc2cc(C3(O)CCCCC3)oc(=O)c2c1 | inactive | 
81 | N#CC1(NC(=O)COC(=O)CSc2ccc(F)cc2)CCCCC1 | inactive | 
82 | CCOC(=O)C1CCN(CC(=O)Nc2ccc(OC)c(S(=O)(=O)N3CCCCC3)c2)CC1 | inactive | 
83 | CN(Cc1cccnc1)C(=O)c1cc(COc2ccc3ncccc3c2)on1 | 3.98 µM (active) | 
84 | O=C(N/N=C/c1ccc2c(c1)OCO2)c1ccc(Cn2cc([N+](=O)[O-])cn2)o1 | inactive | 
85 | CCCCN(C(=O)c1cccc(N2C(=O)c3ccccc3C2=O)c1)c1c(N)n(CCCC)c(=O)[nH]c1=O | inactive | 
86 | O=C(CNC(=O)c1cc(S(=O)(=O)N2CCOCC2)ccc1N1CCCC1)Nc1ccc(F)c(F)c1 | inactive | 
87 | C/C(=N\NC(=O)c1ccccc1F)c1ccccn1 | 11.2 µM (active) | 
88 | CCCN=C1N(C)C[C@@H]2[C@@H]3C(=O)N(Cc4ccccc4)C(=O)[C@@H]3[C@](C)(C(=O)OC)N12 |  | 12% [at 8.37 µM] (inactive)
89 | Cc1ccc(NC(=O)c2ccccn2)cc1S(=O)(=O)N1CCOCC1 | inactive | 
90 | COc1ccccc1/C=C/C(=O)OCC(=O)NC1CCCCCC1 | inactive | 
91 | COc1ccc(OC)c(Nc2nc3ccccc3n3cnnc23)c1 | 10 µM (active) | 
92 | Cc1cccc(C)c1OC(=O)CSc1nnc(-c2ccccc2)o1 | inactive | 
93 | CCn1nc(C(=O)NNS(=O)(=O)c2cc(/C=C/C(=O)O)cc(OC)c2OC)c2ccccc2c1=O | inactive | 
94 | N#CCC(=O)Nc1ccc(C(=O)OCC(=O)Nc2sc3c(c2C#N)CCCC3)cc1 | inactive | 
95 | CC1CC(C)(C)CC2(C1)NC(=O)N(CC(=O)Nc1nccs1)C2=O (stereo unspecified) | inactive | 
96 | Clc1ccc(Nc2ccc3ccccc3n2)cc1 | inactive | 
97 | Cc1ccc(C)c(NC(=O)COC(=O)CSc2ccccc2)c1 | inactive | 
98 | COC(=O)[C@]1(Cc2ccccc2)N[C@H](CN(C)S(=O)(=O)c2ccc(F)cc2)[C@@H]2C(=O)N(Cc3ccccc3)C(=O)[C@@H]21 | inactive | 
99 | O=[N+]([O-])c1cc2ccccc2nc1-c1ccccc1 | inactive | 
100 | CCOc1ccc(S(=O)(=O)N2CCCCC2)cc1NC(=O)CN1CCCC1c1cccs1 (stereo unspecified) | 4.47 µM (active) | 
101 | COc1ccc(/C=C2/CCCc3ccccc3C2=O)cc1 | inactive | 

Source: PubChem BioAssay AID651820 (National Center for Advancing Translational Sciences (NCATS), 2012)
